USP30 block: inhibitors of human USP30 deubiquitinase. Ubiquitin carboxyl-terminal hydrolase 30 (Homo sapiens), Q70CQ3. purified USP30, Ub-rhodamine cleavage fluorescence. inhibition, % at 25 µM. 5.3% of 47,000 active. AID 1645860, 2021
Target sequence (Q70CQ3 whole entry, looked up): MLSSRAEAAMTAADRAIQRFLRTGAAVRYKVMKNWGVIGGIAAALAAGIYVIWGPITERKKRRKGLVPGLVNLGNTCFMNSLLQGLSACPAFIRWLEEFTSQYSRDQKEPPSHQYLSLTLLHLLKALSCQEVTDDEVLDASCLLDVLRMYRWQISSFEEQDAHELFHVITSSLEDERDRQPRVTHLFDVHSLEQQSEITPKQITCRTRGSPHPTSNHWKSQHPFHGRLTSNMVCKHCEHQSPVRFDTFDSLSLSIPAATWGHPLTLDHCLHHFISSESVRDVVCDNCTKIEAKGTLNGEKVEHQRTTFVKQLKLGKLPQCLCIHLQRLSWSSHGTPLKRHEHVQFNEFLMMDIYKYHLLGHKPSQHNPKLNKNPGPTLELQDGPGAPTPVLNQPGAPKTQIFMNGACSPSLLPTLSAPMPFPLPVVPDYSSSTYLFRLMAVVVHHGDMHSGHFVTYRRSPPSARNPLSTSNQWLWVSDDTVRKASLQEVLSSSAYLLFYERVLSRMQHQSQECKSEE
USP10 block: inhibitors of human USP10 deubiquitinase; Ubiquitin carboxyl-terminal hydrolase 10 (Homo sapiens), Q14694; purified USP10, Ub-rhodamine fluorescence, 60 min; inhibition, % at 20 µM; 1.1% of 47,000 active; AID 1645856, 2021
USP17 block: inhibitors of human USP17 deubiquitinase; purified USP17, Ub-rhodamine cleavage fluorescence, 3 h; Ubiquitin carboxyl-terminal hydrolase 17-like protein 5 (Homo sapiens), A8MUK1; inhibition, % at 50 µM; 6.5% of 47,000 active
USP28 inh: inhibitors of human USP28 deubiquitinase; Ubiquitin carboxyl-terminal hydrolase 28 (Homo sapiens), Q96RU2; purified USP28, Ub-rhodamine cleavage fluorescence, 30 min; inhibition, % at 25 µM; 3% of 47,000 active
USP8 inh: inhibitors of human USP8 deubiquitinase. Ubiquitin carboxyl-terminal hydrolase 8 (Homo sapiens), P40818. purified USP8, Ub-rhodamine cleavage fluorescence, 30 min. inhibition, % at 20 µM. 4.2% of 47,000 active
Starred values were filed as active, the others as inactive; . = no result shown. An excerpt weighted towards active compounds, which were near 14% of everything screened. No stated cut-off is given here; in the data, active means inhibition above about 30%; inactive means the rest.

SMILES	USP30 block	USP10 block	USP17 block	USP28 inh	USP8 inh
O=C(NCCc1ccccn1)c1cc(-c2ccc(Br)cc2)n[nH]1	34*	6	80*	12	20
COc1ccc(CCNC(=O)[C@H](C)NC(=O)N2CCn3c2nc2ccccc23)cc1OC	30*	0	20	19	1
CCN1c2ccc(S(=O)(=O)N3CCOCC3)cc2N(Cc2c(F)cccc2F)C1C (centres undefined)	-82	1	-4	-11	-26
CCc1ccc(NC(=O)Cc2nnc3cc(-c4nc(C)no4)ccn23)cc1	22	56*	55*	30*	84*
CC1CCN(c2ccc3nnc(CCC(=O)NCCN4CCCC4)n3n2)CC1	-23	-3	-17	-12	-9
COc1cccc(CC(=O)NC2CC(=O)N(C3CCCC3)C2)c1 (centres undefined)	17	-1	16	13	8
CC(CC(=O)OCC(=O)Nc1ccc2[nH]c(=O)[nH]c2c1)c1ccccc1 (centres undefined)	16	-2	17	31*	-41
CCc1ccc(CNC(=O)CCC(=O)N2CCCn3nc(C)cc32)cc1	1	-2	0	-3	0
O=c1c2ccccc2c(-c2nc(-c3ccncc3)no2)cn1-c1ccccc1	7	-3	73*	5	-1
O=C1CC(C(=O)Nc2ccc3c(c2)OCO3)n2nc(SCc3ccccc3)nc2N1 (centres undefined)	28	33*	10	11	15
Cc1cnc(C(=O)N2CCCC(c3ncc(Cc4ccc(F)cc4)o3)C2)cn1 (centres undefined)	31*	0	6	14	17
Cc1ccc(S(=O)(=O)N2CC(C(=O)NC3CCCCC3)C3(CCOCC3)C2)cc1 (centres undefined)	31*	2	16	16	22
COC(=O)c1ccc(NC(=O)CSc2nc3ncc(Cl)cc3[nH]2)cc1	-29	30	17	-6	0
Cn1nc(-c2nnc(-c3ccc(F)cc3)o2)c2c1CCN(C(=O)C1CC1)C2	2	-2	-4	-5	-35
Cc1cc(C)c2cc(CN(Cc3cccnc3)C(=O)Nc3ccc(F)cc3)c(=O)[nH]c2c1	18	8	18	11	7
CC(=O)N1CCOc2cc(S(=O)(=O)N3CCCC3c3cc(C)on3)ccc21 (centres undefined)	-1	-1	-10	24	-34
C=C1CCC[C@]2(C)C[C@H]3OC(=O)C(CN4CCC(C(=O)OCC)CC4)[C@H]3CC12 (some centres undefined)	4	0	-2	-1	0
CCCCC(=O)Nc1nnc(C2CC(=O)N(c3ccc(C)cc3)C2)s1 (centres undefined)	-1	4	12	-4	52*
NC(=O)c1ccc(N2CCN(c3ccccc3O)CC2)c([N+](=O)[O-])c1	-10	1	32*	12	12
CCCCc1nc2sc3c(SCC(N)=O)ncnc3c2c2c1CCC2	23	2	18	36*	-1
Clc1ccccc1-c1cnc2sc(NCCc3ccccn3)nn12	33*	5	13	28	-2
COc1cccc(/C=C/C(=O)Nc2ccc(C)c(Cl)c2)c1	40*	11	26	65*	32*
O=C(c1ccncc1)N1CCc2cc(-c3csc(C4CC4)n3)ccc21	-28	-3	-4	-13	-95
COc1cc2ncn(CC(=O)N[C@@H](Cc3ccccc3)C(=O)O)c(=O)c2cc1OC	0	-1	-9	-5	-32
Cn1ccc2c(cc(C(=O)NCCC3=CCCCC3)n2C)c1=O	14	-1	3	55*	-4
SMILES	USP30 block	USP10 block	USP17 block	USP28 inh	USP8 inh
CCn1c(SCC(=O)Nc2ccc(C)c(Cl)c2)nnc1-c1ccc2c(c1)OCCO2	40*	18	17	4	31*
Cn1c(CCC(=O)NCc2cc(F)cc(F)c2)nc2ccccc2c1=O	-15	-1	0	-8	15
O=C(Nc1ccccc1)c1cccnc1N1CCNC(c2ccccc2)C1 (centres undefined)	-31	-7	-16	-15	-27
O=C(NCCc1cccnc1)c1nc2c(s1)CCCN2C(=O)C1CC1	18	-3	4	21	-16
COCCn1c(C)cc(C(=O)COC(=O)c2ccc3c(c2)nc(C)n3-c2ccccc2)c1C	-280	-7	-56	-70	-39
COc1ccc(N(CC(=O)Nc2cc(Cl)c(OC)cc2OC)S(=O)(=O)c2c(C)noc2C)cc1	15	5	7	13	11

Source: PubChem (Buhrlage Lab, Dana-Farber Cancer Institute and Novartis Institutes for BioMedical Research (Cambridge, Mass))
